The values below come from ChEMBL document CHEMBL3433997, “St. Jude Leishmania screening dataset” (2016).

Common to all, as to type: functional
For assay [1], the target named is Solute carrier family 2, facilitated glucose transporter member 1 (Homo sapiens) (UniProt P11166). In words: ST_JUDE_LEISH: Cytotoxicity at 2uM final concentration against transgenic Leishmania Mexicana promastigotes LmGLUT1 that are glucose transport deficient and complemented with the human glucose transporter GLUT1. Activity is measured by DNA content using SYBR green in vitro.

The target of assay [2] is Hexose transporter 1 (Plasmodium falciparum) (UniProt O97467). Nature of the assay: ST_JUDE_LEISH: Cytotoxicity at 2uM final concentration against transgenic Leishmania Mexicana promastigotes LmPfHT that are glucose transport deficient and complemented with the Plasmodium falciparum hexose transporter. Activity is measured by DNA content using SYBR green in vitro.
Assay [3] deals with Glucose transporter (Leishmania mexicana) (UniProt O61059). Nature of the assay: ST_JUDE_LEISH: Cytotoxicity at 2uM final concentration against transgenic Leishmania Mexicana promastigotes LmGT2 that are glucose transport deficient and complemented with the L. Mexicana glucose transporter 2. Activity is measured by DNA content using SYBR green in vitro.

Sequence of Solute carrier family 2, facilitated glucose transporter member 1 (Homo sapiens) (P11166 whole entry): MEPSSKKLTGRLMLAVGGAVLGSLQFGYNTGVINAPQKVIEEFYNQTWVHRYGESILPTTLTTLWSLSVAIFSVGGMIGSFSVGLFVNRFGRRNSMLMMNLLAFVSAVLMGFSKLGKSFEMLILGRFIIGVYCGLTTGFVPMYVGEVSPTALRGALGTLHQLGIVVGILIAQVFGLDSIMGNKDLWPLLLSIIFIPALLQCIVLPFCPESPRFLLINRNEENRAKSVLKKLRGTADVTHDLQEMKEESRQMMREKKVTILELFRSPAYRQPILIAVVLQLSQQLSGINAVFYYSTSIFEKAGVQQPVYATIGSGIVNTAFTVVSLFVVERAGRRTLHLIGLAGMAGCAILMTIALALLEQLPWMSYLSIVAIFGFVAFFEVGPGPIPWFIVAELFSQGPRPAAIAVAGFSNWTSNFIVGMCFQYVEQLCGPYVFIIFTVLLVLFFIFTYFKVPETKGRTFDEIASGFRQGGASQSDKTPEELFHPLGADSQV

In the case of `COc1cc(NC(=O)N2CCOC(CCN3CCC4(CCc5ccccc54)CC3)(c3ccc(Cl)c(Cl)c3)C2)cc(OC)c1OC` (stereo unspecified), the inhibition – broadly, the drop in the measured response relative to a control, in per cent – was determined as 18.1% in assay [1], 15.1% in assay [2] and 14.1% in assay [3].
In the same order, the values of `Cc1nnsc1C(=O)Nc1cccc(-c2ccc(-c3nc4cc(F)ccc4[nH]3)cc2)c1` are 3.93%, 3.3% and 4.66%.
In the same order, the values of `Fc1ccccc1COc1ccc(Nc2ncnc3ccc(I)cc23)cc1Cl` are 18.2%, 9.09% and 4.67%.
On to `CN(C)CCOc1cc(NC(=O)Nc2ccc(-c3ccncc3)c3ccccc23)ccc1I`, for which the inhibition came to 6.39% in assay [1], 8.78% in assay [2] and 1.62% in assay [3].
Turning to `O=C(NCC1CCC(C(=O)NCc2cccc3ccccc23)CC1)c1ccc(O)c(-c2ccc(Cl)c(Cl)c2)c1` (stereo unspecified), the inhibition in assay [1] is 5.23%; in assay [2], 3.37%; in assay [3], 4.73%.
In the case of `COc1cc2nc(N3CCC(CNC(=O)c4ccc(-c5ccc(C(=O)N(C)C)cc5)cc4)CC3)nc(N)c2cc1OC`, the inhibition worked out at 1.96% in assay [1], 0.11% in assay [2] and 1.75% in assay [3].
The matching figures for `CC(C)c1ccc2c(c1)c(SC(C)(C)C)c(CC(C)(C)C#N)n2Cc1ccc(Cl)cc1`: 3.18%, 0.69% and -0.23%.
In the same order, the values of `CCCC(=O)NC(c1ccc(C(C)C)cc1)c1ccc2cccnc2c1O` (stereo unspecified) are 2.04%, 3.11% and 0.65%.
The matching figures for `Cc1cc(Nc2ncc3c(n2)N(C2CCC2)CC3)ccc1N1CCN(C)CC1`: 0.65%, 1.15% and 1.26%.
For the molecule `COc1ccc(Nc2nccc(-c3ccc(NC(=O)c4cc5cc(F)ccc5[nH]4)cc3)n2)cc1`, the inhibition in assay [1] was -0.57%; in assay [2], 0.09%; in assay [3] it was -1.37%.
In the same order, the values of `c1ccc(-n2ncc(CNCc3ccc(-c4cccc(-c5nc6ccccc6[nH]5)c4)cc3)n2)cc1` are 1.76%, 1.26% and -2.38%.
With `CC(C)CCCC(C)(C)NC[C@@H](O)[C@H](Cc1ccccc1)NC(=O)c1cccc(OCC2CC2)c1`, the inhibition in assay [1] is 1.19%; in assay [2], 1.25%; in assay [3], 1.85%.
As for `SC(=Nc1ccc(Cl)c(Cl)c1)NN=Cc1ccccn1`, the values for the inhibition in assay [1], in assay [2] and in assay [3] were 1.55%, 1.69% and -1.58%, respectively.
In the same order, the values of `COc1cc(Nc2nccc(NCC(O)c3ccc(C(F)(F)F)cc3)n2)cc(OC)c1OC` (stereo unspecified) are 1.6%, 2.84% and 2.81%.
Take `O=C(Cc1c[nH]cn1)Nc1cccc(-c2ccc(-c3nc4cc(F)ccc4[nH]3)s2)c1`: the inhibition came to 3.94% in assay [1], 6.17% in assay [2] and 0.26% in assay [3].
The matching figures for `CCNc1cc(C(=O)N[C@@H](Cc2ccccc2)[C@H](O)CNC23CCC(CC2)C3)cc(N2CCCCS2(=O)=O)c1`: 0.79%, -1.58% and 3.19%.
In the case of `COc1cc(NC(=O)/C=C/c2cccc3ccoc23)ccc1OCCN(C(C)C)C(C)C`, the inhibition in assay [1] came to 9.36%; in assay [2] it was 3.8%; in assay [3], 1.81%.
In the same order, the values of `c1ccc2[nH]c(CN(Cc3nc4ccccc4[nH]3)Cc3nc4ccccc4[nH]3)nc2c1` are -2.76%, 1.73% and -0.29%.
In the same order, the values of `CC/N=C(/NCCCCCCN/C(=N/CC)NCc1ccccc1)NCc1ccccc1` are 0.49%, -0.55% and -2.09%.
The matching figures for `CCCC(C)Nc1nc(C)cc(N[C@@H](CC(C)C)C(=O)NCc2ccc(C)cc2)n1` (stereo partly specified): 3.04%, 4.01% and 0.38%.
Regarding `Cc1c(N=O)cc(C(C)(C)C)c(O)c1C(=O)Nc1ccc([N+](=O)[O-])cc1Cl`, the results for the inhibition in assay [1], in assay [2] and in assay [3] were 2.33%, 5.18% and -0.56%, respectively.
In the same order, the values of `COc1cccc(-c2[nH]c3ccccc3c2CN2CCC(c3c(C)cccc3C)CC2)c1` are 2.03%, 2.95% and -1.74%.
As to `NC[C@H](CC1CCCCC1)NC(=O)c1ccc(-c2ccnc3[nH]ccc23)s1`, the inhibition was 7.16% in assay [1], 3.21% in assay [2] and 2.91% in assay [3].
The matching figures for `Cc1ccc(CNC(=N)NC(=O)c2nc(Cl)c(NCc3ccc(Cl)cc3)nc2N)c(C)c1`: -0.6%, 0.67% and 1.11%.
For the molecule `O=S(=O)(c1ccccc1C(F)(F)F)C1CC2CCC(C1)N2S(=O)(=O)c1ccc(Cl)c(C(F)(F)F)c1` (stereo unspecified), the values for the inhibition in assay [1], in assay [2] and in assay [3] were 4.13%, 2.35% and 0.74%, respectively.
The matching figures for `N#Cc1ccc(-c2ccc(C(=O)Nc3ccc4c(c3)CCN(C3CCC3)CC4)nc2)cn1`: 7.75%, 7.17% and 5.21%.
For the molecule `COc1ccc(CCc2ccc(-c3c(C)[nH]c(C)c(Cl)c3=O)cc2)cc1OC`, the inhibition was 12% in assay [1], 11% in assay [2] and 10.6% in assay [3].
In the same order, the values of `c1cc2[nH]c(CCc3nc4cc(C5=NC6CCCCC6N5)ccc4[nH]3)nc2cc1C1=NC2CCCCC2N1` (stereo unspecified) are 19.7%, 18.5% and 6.48%.
Take `CC(=O)C1=NN(c2ccc(Cl)cc2)C(c2cccs2)N1c1ccccc1` (stereo unspecified): the inhibition was determined as 1.62% in assay [1], 0.36% in assay [2] and 0.54% in assay [3].
In the same order, the values of `O=[N+]([O-])c1cccc(CNC2CCN(Cc3ccc4ccccc4c3)CC2)c1` are 19%, 12.4% and 10.9%.
In the same order, the values of `CN1CCN(CCCN(Cc2ccc(-c3cccc(CNC4CCCC4)c3)cc2)C(=O)Nc2ccccc2)CC1` are 9.1%, 3.98% and 5.53%.
The matching figures for `Cc1[nH]c2ccc(O)cc2c1C1CCN(CCCCCNC(=O)/C=C/c2ccc(Cl)c(Cl)c2)CC1`: 0.59%, 0.7% and 0.96%.
